We go through 13 compounds from PubChem BioAssay (NCI).

Compounds without any hit were thinned out: in the full panel of roughly 83,000, 20% have a hit.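 Growth was measured after 48 h exposure to one concentration of compound in 96-well plates. Values under 10 count as active.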 Values without a mark were called inactive. Activity calls are given as the source filed them.

Test systems include DU-145 prostate; K-562 leukemia; MALME-3M melanoma; MDA-MB-231 breast; RXF 393 renal; SF-268 CNS; SF-295 CNS; SF-539 CNS; UACC-257 melanoma; M14 melanoma.
Holding throughout (experiment): NCI-60 one-dose screen, 48 h (100 = growth as untreated, 0 = no growth, -100 = all killed)
Common to all, as to conditions: 10 µM unless noted

On to `CC1=C[C@H]2c3c(c(O)c(O)c4oc(-c5ccccc5)cc(=O)c34)[C@H](c3cc(O)c(O)c4oc(-c5ccccc5)cc(=O)c34)[C@H]2C(C)(C)C1`, for which the growth was 9.89% (active) with DU-145 prostate; 2.82% (active) in the assay on K-562 leukemia; -12.8% (active) in the assay on MALME-3M melanoma; 5.31% (active) with MDA-MB-231 breast; -26.6% (active) with RXF 393 renal; 5.26% (active) with SF-268 CNS. Moreover, the growth in the assay on SF-295 CNS is -18.2% (active); in the assay with SF-539 CNS it was -10.5% (active); with UACC-257 melanoma it was 12.8%; in the assay with M14 melanoma, -28.1% (active).

For the compound `O=C(N/N=C/c1ccccc1O)c1ccccc1Nc1ccnc(C(F)(F)F)c1`, the growth with DU-145 prostate was 27.3%; with K-562 leukemia, 17.7%; in the assay on MALME-3M melanoma, -0.966% (active); in the assay on MDA-MB-231 breast it was 40.4%; in the assay on RXF 393 renal, 18.7%; in the assay on SF-268 CNS, 14.6%. For the same compound, the growth in the assay with SF-295 CNS is 7.17% (active); with SF-539 CNS it was 0.988% (active); in the assay with UACC-257 melanoma, -0.662% (active); in the assay with M14 melanoma, -14.3% (active).

With `COc1ccc(/C=C\c2cc(OC)c(OC)c(OC)c2)cc1OC(=O)c1cccc(Cn2cc(CCOC(=O)[C@H](N)Cc3cn(C)c4ccccc34)nn2)c1`, the growth with DU-145 prostate was -8.08% (active); in the assay on K-562 leukemia, 4.84% (active); with MALME-3M melanoma, 65.4%; in the assay with MDA-MB-231 breast, 42.8%; in the assay with RXF 393 renal, 34.9%; in the assay on SF-268 CNS, 23.1%. The growth with SF-295 CNS was 14.2%; in the assay on SF-539 CNS, -13.6% (active); in the assay with UACC-257 melanoma, 68.2%; with M14 melanoma it was 9.47% (active).

In the case of `CCOC(=O)c1c(CN2CCN(C)CC2)nc2ccc(Cl)cc2c1-c1ccccc1`, the growth with DU-145 prostate was 85.7%; in the assay with K-562 leukemia, 11.7%; in the assay on MALME-3M melanoma it was 38.6%; in the assay on MDA-MB-231 breast, 70.7%; in the assay with RXF 393 renal, 42.9%; in the assay on SF-268 CNS it was 77.9%. Also, the growth with SF-295 CNS was 28.8%; in the assay on SF-539 CNS, 61.9%; in the assay on UACC-257 melanoma it was -38% (active); with M14 melanoma, -24.5% (active).

For the compound `C=CC(=O)Nc1cccc(Nc2nc(SC)nc(-c3cccc([N+](=O)[O-])c3)c2C#N)c1`, the growth in the assay on DU-145 prostate is 30%; in the assay on K-562 leukemia, 46.5%; in the assay on MALME-3M melanoma it was 14.9%; in the assay with MDA-MB-231 breast, 52.2%; in the assay with RXF 393 renal, 18.5%; with SF-268 CNS it was 74.8%. The growth is 49.7% with SF-295 CNS, 76.6% in the assay with SF-539 CNS, 49% in the assay with UACC-257 melanoma and 45% in the assay with M14 melanoma.

For the compound `CCN(CC)c1ccc(-c2cc(-c3cc(OC)c(OC)c(OC)c3)nc(N3CCOCC3)c2C#N)cc1`, the growth was 38.8% in the assay with DU-145 prostate; 1.69% (active) with K-562 leukemia; -12.6% (active) with MALME-3M melanoma; -10.9% (active) with MDA-MB-231 breast; -9.31% (active) with RXF 393 renal; 39.6% with SF-268 CNS. Besides, the growth in the assay with SF-295 CNS is -54.6% (active); in the assay on SF-539 CNS, 35.6%; with UACC-257 melanoma, -23.5% (active); in the assay with M14 melanoma, -53.9% (active).

With `COc1cccc(-c2nc3sccn3c2-c2ccnc(NCCNS(=O)(=O)c3ccccc3)c2)c1`, the growth is 20.5% in the assay on DU-145 prostate; 11.1% in the assay on K-562 leukemia; 43.1% with MALME-3M melanoma; 58.9% in the assay with MDA-MB-231 breast; 47.5% in the assay with RXF 393 renal; 31.9% with SF-268 CNS. Besides, the growth in the assay on SF-295 CNS is 10.8%; in the assay with SF-539 CNS, 66.9%; with UACC-257 melanoma it was 42.5%; in the assay with M14 melanoma, 22.5%.

For the compound `N#CN1CCC[C@H]1C(=O)N1CCc2c(-c3[nH]nc4ncccc34)cccc21`, the growth with DU-145 prostate is 0.94% (active); in the assay on K-562 leukemia, 4.49% (active); in the assay with MALME-3M melanoma it was 24%; in the assay with MDA-MB-231 breast it was 3% (active); in the assay on RXF 393 renal, -19.7% (active); in the assay with SF-268 CNS it was 7.17% (active). Moreover, the growth was -14.3% (active) with SF-295 CNS, -36.9% (active) with SF-539 CNS, 16.5% in the assay with UACC-257 melanoma and -23.4% (active) in the assay on M14 melanoma.

As for `COc1ccc(-c2cc(Nc3ccnc(N4CCOCC4)n3)on2)cc1`, the growth with DU-145 prostate is 19.6%; in the assay on K-562 leukemia, 13.1%; in the assay with MALME-3M melanoma, 87.2%; with MDA-MB-231 breast, 57.9%; in the assay on RXF 393 renal, -6.95% (active); in the assay with SF-268 CNS, 62.6%. Further, the growth with SF-295 CNS is 39.3%; in the assay with SF-539 CNS, -31.9% (active); in the assay on UACC-257 melanoma it was 72.7%; in the assay on M14 melanoma, 26.9%.

In the case of `O=C(N=Nc1c(O)[nH]c2ccc(Br)cc12)c1cc(-c2ccccc2)on1`, the growth with DU-145 prostate is 110%; with K-562 leukemia, 109%; in the assay with MALME-3M melanoma it was 89.5%; with MDA-MB-231 breast, 100%; in the assay on RXF 393 renal it was 117%; in the assay on SF-268 CNS, 100%. In addition, the growth in the assay on SF-295 CNS is 97.1%; in the assay on SF-539 CNS it was 97.6%; in the assay on UACC-257 melanoma it was 110%; with M14 melanoma it was 104%.

`COc1ccc(C(=S)N2CCN(c3cccc(Cl)c3)CC2)cc1`: the growth is 121% in the assay with DU-145 prostate; 119% with K-562 leukemia; 138% in the assay with MALME-3M melanoma; 101% in the assay on MDA-MB-231 breast; 160% with RXF 393 renal; 102% in the assay with SF-268 CNS. Besides, the growth with SF-295 CNS was 111%; in the assay on SF-539 CNS, 92.2%; in the assay on UACC-257 melanoma, -2.46% (active); in the assay on M14 melanoma it was 101%.

As to `CC[C@]1(O)C[C@@H]2CN(CCc3c([nH]c4ccccc34)[C@@](C(=O)OC)(c3cc4c(cc3OC)N(C)[C@H]3[C@@](O)(C(N)=O)[C@H](O)[C@]5(CC)[C@@H]6C[C@@H]6CN6CC[C@]43[C@@H]65)C2)C1`, the growth with DU-145 prostate is 4.49% (active); with K-562 leukemia, 11.8%; in the assay with MALME-3M melanoma it was 85.5%; in the assay with MDA-MB-231 breast it was 2.3% (active); in the assay with RXF 393 renal it was 60.4%; in the assay with SF-268 CNS it was 30.8%. Also, the growth in the assay on SF-295 CNS was 15.8%; with SF-539 CNS it was 7.92% (active); in the assay with UACC-257 melanoma, 53.6%; with M14 melanoma it was 1.22% (active).

Regarding `COc1cc2nc(N3CCCC3)nc(Nc3ccccc3)c2cc1OC`, the growth is 9.82% (active) in the assay on DU-145 prostate; -11.6% (active) with K-562 leukemia; -85.9% (active) in the assay on MALME-3M melanoma; -69.4% (active) in the assay with MDA-MB-231 breast; -84.5% (active) in the assay with RXF 393 renal; -0.197% (active) in the assay with SF-268 CNS. Moreover, the growth with SF-295 CNS was -63.2% (active); in the assay with SF-539 CNS, -87.4% (active); in the assay on UACC-257 melanoma, -84.2% (active); in the assay on M14 melanoma, -70.7% (active).
